Bioassay records (PubChem BioAssay)
KCNQ2 inh – rat KCNQ2 potassium channel inhibitors, primary screen, cell-based, CHO-K1, FluxOR thallium flux, B-score | actives 1.1% (n = 310,000) | 20 min; stronger effect = lower value | B-score at 10 µM | Potassium voltage-gated channel subfamily KQT member 2 (Rattus norvegicus), O88943;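 active = fluorescence ratio B-score at most minus 3 library SDs, with starting brightness B-score within 2 library SDs, cut at about -5.5 in these data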
Target sequence (O88943 whole entry, looked up): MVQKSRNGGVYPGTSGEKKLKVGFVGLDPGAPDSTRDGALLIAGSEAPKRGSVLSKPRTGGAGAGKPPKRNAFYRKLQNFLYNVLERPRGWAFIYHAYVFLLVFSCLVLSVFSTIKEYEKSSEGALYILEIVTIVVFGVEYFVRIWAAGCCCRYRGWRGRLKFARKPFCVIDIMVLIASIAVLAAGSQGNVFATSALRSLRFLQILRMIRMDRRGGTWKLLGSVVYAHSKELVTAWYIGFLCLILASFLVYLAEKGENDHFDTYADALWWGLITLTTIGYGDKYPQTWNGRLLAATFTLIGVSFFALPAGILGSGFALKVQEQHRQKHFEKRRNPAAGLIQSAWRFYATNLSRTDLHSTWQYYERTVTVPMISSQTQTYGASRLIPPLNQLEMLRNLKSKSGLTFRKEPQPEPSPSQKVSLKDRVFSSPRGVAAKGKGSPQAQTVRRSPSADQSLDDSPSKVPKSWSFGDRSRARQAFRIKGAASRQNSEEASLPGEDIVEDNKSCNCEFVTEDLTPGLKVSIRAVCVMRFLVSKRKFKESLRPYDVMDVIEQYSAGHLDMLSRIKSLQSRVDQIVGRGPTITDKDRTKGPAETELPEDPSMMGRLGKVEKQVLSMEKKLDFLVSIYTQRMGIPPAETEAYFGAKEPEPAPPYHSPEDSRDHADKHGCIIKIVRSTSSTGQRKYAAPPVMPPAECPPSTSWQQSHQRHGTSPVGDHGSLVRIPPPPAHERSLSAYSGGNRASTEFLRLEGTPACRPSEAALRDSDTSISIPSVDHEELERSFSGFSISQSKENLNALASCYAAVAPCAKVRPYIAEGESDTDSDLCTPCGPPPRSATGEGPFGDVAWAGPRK
KCNQ2 enhance – potentiators of rat KCNQ2 potassium channel. CHO-K1 KCNQ2, FluxOR thallium flux fluorescence; stronger effect = higher value. B-score at 10 µM. actives 0.54% (n = 310,000). AID 2239, 2010;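 active = fluorescence ratio B-score at least 3 SD of library B-scores, with initial fluorescence B-score within 3 of them, cut at about 5.3 in these data; same plate scores as AID 2156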;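 note: B-score of peak minus minimum over baseline fluorescence ratio after K+ and Tl+ stimulus; positive B-score means potentiation of KCNQ2 with more thallium influx and brighter signal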
Kir21 conf inh – mouse Kir2.1 channel blockers, retest, confirmation, cell-based, FluxOR thallium flux, duplicate; shares compounds with KCNQ2 enhance; Kir2.1-expressing cells, FluxOR thallium flux fluorescence; stronger effect = lower value; Tl flux remaining, % of negative control (stronger effect = lower value), % at 10 µM; actives 41% (n = 2,300); AID 2032, 2009;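 active = Primary-screen hit whose thallium flux fell at least 3 control SD below untreated wells in both duplicates, with normal baseline fluorescence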
HEK293 Tl flux – parental HEK293 activity in Kir2.1 inhibitor counter-screen; shares compounds with KCNQ2 enhance; parental HEK293 cells, FluxOR thallium flux fluorescence; 0% = unstimulated blank wells; FluxOR signal as % of negative control (100 = no effect), % at 10 µM; actives 19% (n = 2,300);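 active = dye signal at least 3 control SD above or below untreated wells in both duplicates, raw fluorescence within 3, either direction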;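 note: percent is based on the flux ratio of peak minus minimum fluorescence over baseline F0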
CHO-K1 ctr – nonspecific thallium flux increase in parental CHO-K1, confirmation, counter-screen for KCNQ2 potentiator project, cell-based, FluxOR thallium flux, duplicate | shares compounds with KCNQ2 enhance | parental CHO-K1 cells, FluxOR thallium flux fluorescence; zero = vehicle mean+3SD, 100% = vehicle-minus-blank window | activity increase over 3SD of controls, % at 10 µM | actives 43% (n = 1,200);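 active = signal rise of at least 3 SD above the untreated control mean, in both duplicate wells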;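 note: counter screen of KCNQ2 potentiator hits so any rise reflects channel-independent effects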
KCNQ1 pot spec – human KCNQ1 channel potentiation off-target, confirmation, selectivity assay for KCNQ2 potentiator project, cell-based, CHO, FluxOR thallium flux. CHO KCNQ1 stable, FluxOR thallium flux fluorescence; beyond 3SD, as % of vehicle-control signal. activation over 3SD threshold, % at 10 µM. actives 28% (n = 1,200). shares compounds with KCNQ2 enhance;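 active = fluorescence ratio rise of at least 3 SD of vehicle wells above their mean, in both replicate wells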
KCNQ2 pot confirm – rat KCNQ2 channel potentiators, confirmation, cell-based, CHO, FluxOR thallium flux, duplicate. AID 2287, 2010. CHO-KCNQ2 cells, FluxOR thallium flux fluorescence. shares compounds with KCNQ2 enhance. potentiation, less the hit threshold, % at 10 µM. actives 68% (n = 1,200);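 active = fluorescence ratio rising 3 SD or more over the vehicle control mean in both replicates, plus primary screen hit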;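 note: peak minus minimum thallium fluorescence divided by baseline after K/Tl stimulus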
Kir2-1 sel – mouse Kir2.1 channel activation off-target, confirmation, selectivity assay for KCNQ2 potentiator project, cell-based, HEK293, FluxOR thallium flux; shares compounds with KCNQ2 enhance; HEK293 Kir2.1, FluxOR thallium flux fluorescence; activity over 3SD threshold, % at 10 µM; actives 2% (n = 1,200); AID 2345, 2010;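 active = fluorescence ratio rise of at least 3 SD above the vehicle-control mean, seen in both replicates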
KCNQ2 W236L pot – potentiators of retigabine-insensitive KCNQ2 W236L, mechanism study for KCNQ2 potentiator project, cell-based, rat KCNQ2 W236L, CHO, automated patch clamp. current increase over 3SD of negative controls (%), stronger effect = higher value, % at 25 µM. actives 10% (n = 940). AID 2558, 2010. shares compounds with KCNQ2 enhance. automated patch clamp current;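 active = current increase at least 3 SD of the untreated controls above them in both duplicate recordings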
Hits are given with their value; . = inactive; / = not tested or not shown. Hits are enriched below; roughly 1.6% of the tested compounds scored in any of these assays.

SMILES | KCNQ2 inh | KCNQ2 enhance | Kir21 conf inh | HEK293 Tl flux | others
CCOC(=O)c1c(-c2ccccc2)c2cc(OC)ccc2n1CCCN(C)C | . | / | 36% | .
CCN1C(=O)CSc2ccc(C(=O)NCc3ccc(OC)cc3)cc21 | . | . | 58.0% | .
Cc1ccc(NC2=C(NC(=O)c3ccccc3)C(=O)c3ccccc3C2=O)cc1Cl | . | / | / | /
CCCc1noc2c1C(c1cc(Br)ccc1F)C(C#N)=C(N)N2 (stereo not given) | . | / | / | /
CC(C)(Oc1ccc(Cl)cc1)C(=O)OCC(=O)NCCc1ccccc1 | . | . | 62% | .
CCc1nc(SCC(=O)N2CCCC2)c2c(=O)n(C)c(=O)n(C)c2n1 | . | . | / | /
CCN(CC)S(=O)(=O)c1cccc(-c2nnc(-c3ccc(C)cc3)o2)c1 | . | / | / | /
S=c1nc(COc2ccccc2)[nH]c2ccccc12 | . | 20 | . | 479% | CHO-K1 ctr=1.8;KCNQ1 pot spec=.;KCNQ2 pot confirm=63;Kir2-1 sel=.;KCNQ2 W236L pot=.
CC(NCCC(Cc1ccccc1)c1ccco1)c1ccccc1 (stereo not given) | . | / | 39.0% | .
CN(C(=S)NC(=O)/C=C/c1ccc(F)cc1)C1CCCCC1 | . | / | / | /
Cc1sc2nc(SCC(N)=O)n(-c3ccccc3)c(=O)c2c1C | . | / | / | /
Cn1cnnc1SC1c2cccc3cccc(c23)C1NS(=O)(=O)c1ccccc1 (stereo not given) | . | / | / | /
Cc1nnc(SCc2cccc3ccccc23)s1 | . | / | / | /
Cc1ccc(NC(=O)NC2CC(=O)N(c3ccc4c(c3)OCCO4)C2)c(C)c1 (stereo not given) | . | . | / | /
Cc1cc(=O)oc2cc(OC(=O)c3ccco3)ccc12 | . | . | . | .
COc1cccc(OCCOc2ccc(/C=C3/SC(=S)NC3=O)cc2)c1 | . | 7.41 | . | . | CHO-K1 ctr=.;KCNQ1 pot spec=.;KCNQ2 pot confirm=.;Kir2-1 sel=.
CCCCCCNC(=O)CC(c1ccccc1)c1cc(Br)ccc1O (stereo not given) | . | 29 | . | . | CHO-K1 ctr=.;KCNQ1 pot spec=.;KCNQ2 pot confirm=64;Kir2-1 sel=.;KCNQ2 W236L pot=.
Cc1ccsc1-c1nc(CN2CCCC2c2ccc(F)cc2)c(C)o1 (stereo not given) | . | / | / | /
CC(=O)c1cccc(OCCCOc2cccc3cccnc23)c1 | . | . | / | /
CCOc1ccc(C(C)NC(=S)NC2CCCCC2)cc1 (stereo not given) | . | 5.43 | . | . | CHO-K1 ctr=.;KCNQ1 pot spec=26.6;KCNQ2 pot confirm=20.3;Kir2-1 sel=.;KCNQ2 W236L pot=.
COc1ccc(-c2csc(C3=C(O)CN(CCCN4CCCC4=O)C3=N)n2)cc1OC | . | / | / | /
CCc1ccc(C(C)NC(=S)NC2CCCCC2)cc1 (stereo not given) | . | 19.9 | . | . | CHO-K1 ctr=14.7;KCNQ1 pot spec=7.8;KCNQ2 pot confirm=72.5;Kir2-1 sel=.;KCNQ2 W236L pot=.
CC(C(=O)N1CCc2ccccc21)N1CCN(c2cccc(C(F)(F)F)c2)CC1 (stereo not given) | . | / | / | /
CC(C)(C)NC(=O)COC(=O)c1ccc2c(c1)C(=O)N(Cc1ccco1)C2=O | . | . | / | /
COC(=O)C(NC(=O)CCc1nnc2ccc(N3CCCCC3)nn12)C(C)C (stereo not given) | . | . | / | /
SMILES | KCNQ2 inh | KCNQ2 enhance | Kir21 conf inh | HEK293 Tl flux | others
O=C(NCc1ccc2c(c1)OCO2)Nc1cccc(Cl)c1 | . | 21 | . | . | CHO-K1 ctr=.;KCNQ1 pot spec=.;KCNQ2 pot confirm=70;Kir2-1 sel=.;KCNQ2 W236L pot=.
COc1ccccc1-c1c(C)oc2c(CN3CCCCC3C)c(O)ccc2c1=O (stereo not given) | . | . | / | /
Nc1nn(S(=O)(=O)c2cccc3nsnc23)cc1-c1ccc(Br)cc1 | . | 8 | . | . | CHO-K1 ctr=.;KCNQ1 pot spec=8.4;KCNQ2 pot confirm=.;Kir2-1 sel=.
COc1ccc2nc(/N=C\N(C)C)sc2c1 | . | / | / | /
C=CCOC(=O)C1=C(C)NC(SC)=C(C#N)C1c1ccc(OCC)cc1 (stereo not given) | . | / | / | /
COC(=O)c1c(NS(=O)(=O)Cc2ccccc2)sc2c1CCCC2 | . | 13 | . | 235.5% | CHO-K1 ctr=109.5;KCNQ1 pot spec=.;KCNQ2 pot confirm=45.2;Kir2-1 sel=.;KCNQ2 W236L pot=.
CC(C)n1nc(C(=O)Nc2ccccc2N2CCOCC2)c2ccccc2c1=O | . | / | / | /
OC(CNCc1ccco1)Cn1c2ccccc2c2ccccc21 (stereo not given) | . | / | 72% | .
COc1ccccc1N1CCN(C(=O)NCc2cccc(C(F)(F)F)c2)CC1 | . | 7 | . | . | CHO-K1 ctr=.;KCNQ1 pot spec=.;KCNQ2 pot confirm=.;Kir2-1 sel=.;KCNQ2 W236L pot=.
COc1ccc(/C=N/Nc2nc(N3CCCC3)nc(N3CCCC3)n2)cc1 | . | / | / | /
COc1ccc(-c2cnc3n2CCCCC3)cc1 | . | / | / | /
Cc1ccc(C)c(S(=O)(=O)NCC(c2ccco2)N2CCc3ccccc3C2)c1 (stereo not given) | . | / | / | /
CC(NC(=O)C1CCCCC1)c1ccc2c(c1)OCCO2 (stereo not given) | . | 5.65 | . | . | CHO-K1 ctr=6.0;KCNQ1 pot spec=39.0;KCNQ2 pot confirm=8.5;Kir2-1 sel=.;KCNQ2 W236L pot=.
C=CCOc1c(Cl)cc(CNCCCN2CCOCC2)cc1OC | . | . | / | /
Cc1c(Cl)cccc1Nc1ccccc1C(=O)O | . | / | / | /
Cc1ccc(O)c(C(=O)c2cnc(/N=C(\N)N(C)C)nc2)c1 | . | . | / | /
COC(=O)CC1COc2ccccc2N1C(=O)c1ccc(Br)cc1 (stereo not given) | . | / | / | /
O=C(COc1ccccc1)Nc1cc(C(F)(F)F)ccc1N1CCCC1 | . | / | / | /
COCCn1c(=O)[nH]c(=O)c2c1nc(-c1cc(Br)c3c(c1)OCO3)n2Cc1ccccc1 | . | / | / | /
CC(C)=CC(=O)Nc1c(C)cc(C)cc1Cl | . | 11 | . | . | CHO-K1 ctr=.;KCNQ1 pot spec=.;KCNQ2 pot confirm=28;Kir2-1 sel=.;KCNQ2 W236L pot=.
CCN(CC)S(=O)(=O)c1ccc(OC)c(NC(=O)C(Cc2ccccc2)N2C(=O)c3ccccc3C2=O)c1 (stereo not given) | . | . | / | /
CCc1ccccc1NC(=O)c1cc([N+](=O)[O-])ccc1N1CCOCC1 | . | . | / | /
